High-throughput results as filed in PubChem BioAssay.
CYP2C19 inhib = human CYP2C19 inhibition; CYP2C19 Supersomes, luciferin-H EGE luminescence, 30 min; inhibition, % at 5 µM; P33261; hit rate 21% among 96,000;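 active = CYP2C19 inhibition above a set limit at 5 µM in the primary screen, cut at about 50% in these data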;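 note: plate controls were negative control wells for no effect and 2.5 mM tranylcypromine positive control for full effect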
CYP2C9 activ = increases human cytochrome P450 2C9 activity; P11712; recombinant CYP2C9, luciferin-H conversion, luminescence; hits give high values; factor 1 = untreated enzyme, 0 = blocked; hit rate 1.4% among 96,000; activation factor at 5 µM;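 active = activation factor of 2 or more for CYP2C9 at a 5 µM dose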;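 note: 0 = sulfaphenazole-blocked wells and 1 = vehicle-only wells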
Target sequence (P11712 whole entry, looked up): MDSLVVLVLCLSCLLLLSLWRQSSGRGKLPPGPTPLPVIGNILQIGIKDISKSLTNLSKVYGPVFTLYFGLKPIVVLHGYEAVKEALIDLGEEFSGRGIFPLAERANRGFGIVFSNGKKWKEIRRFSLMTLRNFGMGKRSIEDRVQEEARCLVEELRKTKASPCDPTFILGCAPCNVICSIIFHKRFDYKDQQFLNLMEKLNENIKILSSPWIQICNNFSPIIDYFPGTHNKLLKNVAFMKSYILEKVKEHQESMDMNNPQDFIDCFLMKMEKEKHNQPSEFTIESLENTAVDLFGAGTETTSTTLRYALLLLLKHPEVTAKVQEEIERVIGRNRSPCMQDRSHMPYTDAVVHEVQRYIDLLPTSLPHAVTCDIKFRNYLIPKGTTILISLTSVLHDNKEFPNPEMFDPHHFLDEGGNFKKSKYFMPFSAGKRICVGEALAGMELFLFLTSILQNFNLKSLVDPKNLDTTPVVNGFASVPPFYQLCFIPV
CYP2C19 act = cytochrome P450 2C19 (human) activation; recombinant CYP2C19, luciferin-H EGE luminescence; hits give high values; 0 = fully inhibited enzyme, 1 = untreated enzyme; activation factor at 5 µM; 96,000 tested, under 10 active;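 active = activation factor of at least 2 at 5 µM in the primary screen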;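 note: 0 = wells with 2.5 mM tranylcypromine and 1 = vehicle-only wells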
CYP2C9 inh = inhibitors of human CYP2C9. inhibition, % at 5 µM. P11712. AID 777. hit rate 20% among 96,000. CYP2C9 Supersomes, luciferin-H conversion, luminescence;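 active = blocking of liver enzyme CYP2C9 beyond about 50% at 5 µM, limit read from the data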
PTK2B oligo ant = blocks oligomerization of human Pyk2 in cells | hit rate 0.83% among 99,000 | Q14289 | z-score (the deposit names both 25 µM and 10 µM) | Q293 cells, Pyk2 FERM NanoBiT luminescence; hits give low values;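 active = Z-score of -3 or lower, scaled per plate to the spread of control and sample wells; inactive = z-score above -3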;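 note: negative z-score means lost luminescence so less FERM oligomerization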
* = called active by the depositor; . = no result shown. Only some compounds are listed: those with a hit (about 28% of all), similar ones and a draw of the others.

SMILES | CYP2C19 inhib | CYP2C9 activ | CYP2C19 act | CYP2C9 inh | PTK2B oligo ant
Cc1ccccc1N1C(=O)C2ON(c3ccccc3)C(c3cccnc3)C2C1=O (stereo not drawn) | 75* | 0.5 | 0.3 | 52* | 1.3
CC1(C)Cc2cccc(OCC(=O)Nc3cccnc3Cl)c2O1 | 98* | 2.2* | 0 | -116 | -0.34
COc1ccc2nc(NC(=O)Cc3ccc(OC)c(S(=O)(=O)N4CCOCC4)c3)sc2c1 | 55* | 0.6 | 0.5 | 38 | -0.64
CC(=O)Nc1sc2c(c1CN1CCN(c3ccccn3)CC1)CCCC2 | 82* | 0.7 | 0.2 | 31 | -0.58
O=C1OCC(CO)(CO)N=C1NNc1ccccc1Cl | 50* | 0.7 | 0.5 | 28 | 0.84
Fc1ccc(C2CC(c3ccccc3)Nc3ncnn32)cc1 (stereo not drawn) | 53* | 1 | 0.5 | -2 | .
Cc1nc(N2C(=O)C(=O)/C(=C(/O)c3ccccc3)C2c2ccco2)sc1C (stereo not drawn) | 53* | 0.4 | 0.5 | 61* | -0.18
COc1nc(OCC#N)nc(N(C)C)n1 | 4 | 1 | 1 | 0 | 1.8
O=C(CSc1nnc(-c2ccco2)n1Cc1ccccc1)c1ccc(F)cc1 | 96* | 0.1 | 0 | 92* | -0.63
COc1cc2c(cc1OC)C(C)N(C(C)=O)CC2 (stereo not drawn) | . | . | . | . | 0.74
Cc1cc2nnc(SC(C)C#N)n2c2ccccc12 (stereo not drawn) | . | . | . | . | 0.67
CCc1cc(N2CCOCC2)cc2c1[nH]c1ccccc12 | 44 | 1.2 | 0.6 | -18 | -0.75
O=C(Nc1ccc2c(c1)OCO2)c1ccc(Cl)s1 | 81* | 0.4 | 0.2 | 62* | 0.35
O=C(c1ccc(Cl)cc1)c1cnc2ccccn12 | -7 | 1 | 1.1 | 0 | -0.94
C=CCN1/C(=C(\C#N)C2=NS(=O)(=O)c3ccccc32)N(C)c2ccccc21 | 55* | 0.6 | 0.5 | 36 | 0.09
CCSC1=C(C#N)C(c2cccc(O)c2)CC(=O)N1 (stereo not drawn) | 11 | 1 | 0.9 | -2 | .
CC(C)(C)NC(=O)c1ccc(Sc2ccccc2)c([N+](=O)[O-])c1 | 70* | 0.1 | 0.3 | 92* | -0.75
O=C(CSc1ncnc2scc(-c3ccc(Cl)cc3)c12)NCc1ccc2c(c1)OCO2 | . | . | . | . | 0.09
O=C(CSc1nccc(=O)[nH]1)Nc1ccc(Br)c(Cl)c1 | 34 | 0.2 | 0.7 | 79* | 0.31
S=c1[nH]nc(-c2ccccc2)n1Cc1ccccc1 | 62* | 0.6 | 0.4 | 42 | 0.72
CCOC(=O)c1c(NS(C)(=O)=O)sc2c1CCC(C)C2 (stereo not drawn) | 31 | 0.4 | 0.7 | 57* | 2.5
Cn1c(=O)n(CCc2ccccc2)c(=O)c2c1nc1n2CCCN1CCc1ccccc1 | 92* | 0.1 | 0.1 | 93* | -2.9
CCCCCCN=CC1=C(O)C(C(=O)OC)C(C)(C)CC1=O (stereo not drawn) | 47 | 0.6 | 0.5 | 42 | 0.11
Cc1ccc(N(CC(=O)Nc2ccc(F)cc2)S(=O)(=O)N2CCCC2)cc1 | 34 | 0.4 | 0.7 | 62* | -0.38
O=C1CCCC2=C1C1(CCCCC1)N=C(Nc1nc3ccccc3s1)N2 | -16 | 1.2 | 1.2 | -16 | -0.06
SMILES | CYP2C19 inhib | CYP2C9 activ | CYP2C19 act | CYP2C9 inh | PTK2B oligo ant
O=C(NCc1ccco1)c1cc2ccc(O)cc2oc1=O | 97* | 0.1 | 0 | 93* | 0.89
CC(C)n1c(=NC(=O)c2ccco2)c(C#N)cc2c(=O)n3ccccc3cc21 | . | . | . | . | 1.6
c1ccc(-c2nc(CSc3nnc(-c4cccs4)o3)cs2)cc1 | . | . | . | . | 1.2
O=C(c1cccs1)N1CCN(C/C=C/c2ccccc2)CC1 | 60* | 0.5 | 0.4 | 52* | -0.41
O=C(NCc1cccs1)c1nc2c(nnn2Cc2ccccc2Cl)c(=O)[nH]1 | . | . | . | . | -2.6
C=CCn1c(SCC(=O)OC)nc2sc3c(c2c1=O)CCN(C)C3 | 60* | 0.8 | 0.4 | 23 | .
COc1ccccc1C1SCCN1S(=O)(=O)c1cccc(C(F)(F)F)c1 (stereo not drawn) | 31 | 1.6 | 0.7 | -63 | -2.1
CC(CN1CCOCC1)C(=O)O (stereo not drawn) | . | . | . | . | 0.61
COc1ccccc1Cc1nc(-c2ccc(Br)o2)no1 | 90* | 0.7 | 0.1 | 32 | .
Cc1[nH]c2ccccc2c1/C=N/Nc1ccc([N+](=O)[O-])cc1S(=O)(=O)Nc1ccc(Cl)cc1 | -8 | 0.8 | 1.1 | 22 | -3.4*
Cc1cc(C)c(S(=O)(=O)N(C)CC(=O)N2CCCCC2)c(C)c1 | 44 | 2.9* | 0.6 | -185 | 0.28
O=c1oc2ccccc2n1CCc1ccccc1 | 86* | 1 | 0.1 | 2 | -1.2
O=C(CSc1nnc(CNc2ccc(F)cc2)n1Cc1ccccc1)NCc1ccco1 | 54* | 0.5 | 0.5 | 53* | -0.74
CCCCNc1ccc2nsnc2c1[N+](=O)[O-] | . | . | . | . | 0.31
C=CCNc1cc(C)oc(=O)c1C(=O)CCC | -2 | 1.3 | 1 | -26 | -0.41
CCOC(=O)Cn1nnnc1C(CC)N(Cc1cc2ccc(C)cc2[nH]c1=O)C1CCCC1 (stereo not drawn) | 42 | 0.6 | 0.6 | 36 | 1.8
COc1ccc(-c2cnn(-c3ccccc3)c2N)cc1OC | 30 | 2.2* | 0.7 | -120 | -0.38
Cc1ccc2[nH]c3c(c2c1)CN(C(=O)CN1CC(C)OC(C)C1)CC3 (stereo not drawn) | 71* | 0.6 | 0.3 | 35 | -0.53
CCOC(=O)C1CCN(S(=O)(=O)c2ccc(Br)c(OCC)c2)CC1 | 40 | 1.1 | 0.6 | -13 | -0.05
COc1cc(NS(=O)(=O)c2ccc(NS(=O)(=O)c3ccccc3)cc2)nc(OC)n1 | 5 | 0.2 | 1 | 78* | -0.06
CC(C)[C@H]1CC[C@@H](C)C(C(=O)c2ccccc2)C1=O (stereo partly drawn) | . | . | . | . | 0.39
Cc1c(NC(=O)c2cc3nc(-c4ccc(Cl)cc4)cc(C(F)(F)F)n3n2)c(=O)n(-c2ccccc2)n1C | . | . | . | . | -0.12
CCOC(=O)CNC(=O)Nc1cc(C(C)(C)C)nn1-c1ccccc1 | 30 | 0.7 | 0.7 | 28 | 0.17
O=C(c1cccc(F)c1)N1CCN(C(=O)c2nn3cccnc3c2Cl)CC1 | 58* | 0.9 | 0.4 | 14 | 0.5
O=C(CCCSc1nc2ccccc2[nH]1)N1CCN(c2ccccc2)CC1 | 25 | 1.4 | 0.8 | -36 | -0.04
